Records with an inconclusive call do not appear. A call without a number means that no potency is given here. Active and inactive are the calls of the source. Calls follow the shape of the dose curve; as a rule, active = well fitted activation curve with a large enough effect in the main read-out, with a control signal flat (not every such curve was filed as active); inconclusive = small, poorly fitted or top-dose-only effect, or effect the other way, or a change in a side signal; inactive = flat fitted curve, though single readings scatter. Residues, ends and D or L forms follow the SMILES beside them. *: point of attachment. Cbz = O=C(OCc1ccccc1)*
Each compound was assayed against 3',5'-cyclic-AMP phosphodiesterase 4B (Homo sapiens) (UniProt Q07343) (assay: qHTS Assay for Inhibitors of PDE-IV (AID 607)). Settings: HEK293 ACTOne CNG channel cells, membrane potential fluorescence; series mostly up to 22.9 µM.
Text: NIH Chemical Genomics Center [NCGC]
NIH Molecular Libraries Screening Centers Network [MLSCN]
The cyclic nucleotide phosphodiesterases (PDEs) are proteins that catalyze hydrolysis of 3', 5'-cyclic nucleotides, such as cyclic adenosine monophosphate (cAMP) and cyclic guanosine monophosphate (cGMP), to their corresponding 5'-nucleotide monophosphates. These enzymes play an important role in controlling cellular concentrations of cyclic nucleotides and have a central role in a variety of intracellular signaling events. cAMP PDEs are emerging as a promising class of drug targets in asthma and cardiovascular disease therapeutic areas.
There are no commercially available cell-based screening assays for PDE inhibitors: currently biochemical assays are done using pure substrates (cAMP or cGMP) and purified recombinant PDE enzymes. As with other biochemical screens on intracellular targets, false positives and false negatives may result from issues involving cell membrane permeability, cellular metabolism, and the like.
Here we report the development of a cell-based screening assay for cAMP phosphodiesterase (PDE) inhibitors. The assay is based on the BD ACTOne# technology (BD Biosciences) which utilizes a modified cyclic nucleotide-gated channel (CNG) to monitor intracellular cAMP changes in live cells. The CNG channel is localized on the plasma membrane, and opens when the intracellular cAMP level increases, resulting in ion flux and cell membrane depolarization. The influx of cations through the CNG channel can be quantified using membrane potential (MP) dyes. We modified the BD ACTOne technology to allow the detection of PDE inhibitors, and performed an inhibitor screen for PDE-IV, which is expressed endogenously in HEK293 cells. We optimized this assay in homogeneous 1536-well plate assay format for high throughput screening.
NCGC Assay Protocol Summary:
The medium contained 10% FBS (Invitrogen), 2 mM L-glutamine, and 250 ug/ml G418 (Cellgro) and 1 ug/ml puromycin (Clontech). ACTOneTM parental cells (BD Biosciences) were maintained in the same medium without puromycin.
The activity of the CNG channel was measured by BD ACTOneTM membrane potential dye kit (BD Biosciences). Forskolin, a positive control for cAMP activation and RO 20-1724, a PDE inhibitor, were both purchased from Sigma and solublized in DMSO.
Sequence,Parameter,Value,Description
1,Reagent,3 uL,1000 cells/well 1536 TC treated Black plate
3,Compound,0.5 uL,Kalypsys dispense RO 20-1724 100 uM final [A]
4,Reagent,3 uL,BD membrane potential dye
6,Compound,23 nL,Final concentration was 0.7nM to 22.9uM
8,Detector,EX 535 / EM 590 [B],Envision
Footnotes: [A] The stock 2 mM RO 20-1724 PDE inhibitor was made in 10 % DMSO. Parental cell line received 10 uM forskolin + 100 uM RO. [B] Envsion settings: Bottom Excitation 535/20 nm top emission 590/20, gain of 150 and 5 flashes per well.
Keywords: PDE, PDE-IV, cytotoxicity, flourescence, MLSMR, MLSCN, NIH Roadmap, qHTS, NCGC

Chain of 3',5'-cyclic-AMP phosphodiesterase 4B (Homo sapiens) (Q07343 whole entry, looked up): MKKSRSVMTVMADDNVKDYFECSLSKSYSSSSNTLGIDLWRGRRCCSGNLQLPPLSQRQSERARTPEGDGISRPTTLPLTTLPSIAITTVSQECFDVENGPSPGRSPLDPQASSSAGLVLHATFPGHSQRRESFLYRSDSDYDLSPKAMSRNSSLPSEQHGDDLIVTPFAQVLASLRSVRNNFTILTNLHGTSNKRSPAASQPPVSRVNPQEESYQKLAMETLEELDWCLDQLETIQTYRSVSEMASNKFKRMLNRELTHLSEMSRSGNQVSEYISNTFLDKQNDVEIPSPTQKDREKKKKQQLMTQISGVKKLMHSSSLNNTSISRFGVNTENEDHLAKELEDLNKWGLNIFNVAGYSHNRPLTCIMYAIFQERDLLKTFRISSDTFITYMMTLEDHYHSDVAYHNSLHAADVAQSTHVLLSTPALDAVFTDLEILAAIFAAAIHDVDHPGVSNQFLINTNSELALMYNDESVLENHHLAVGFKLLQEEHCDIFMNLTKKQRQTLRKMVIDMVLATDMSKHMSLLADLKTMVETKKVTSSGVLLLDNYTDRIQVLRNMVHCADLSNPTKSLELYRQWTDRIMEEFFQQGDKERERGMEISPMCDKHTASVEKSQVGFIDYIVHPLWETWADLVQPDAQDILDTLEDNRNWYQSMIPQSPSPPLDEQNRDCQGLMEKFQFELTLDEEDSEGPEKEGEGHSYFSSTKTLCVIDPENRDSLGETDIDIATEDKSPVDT

SMILES | Potency
C[C@H](NC(=O)/C(C#N)=C/c1ccc(O)c(O)c1)c1ccccc1 | inactive
O=C(O)Cc1c[nH]c2ccc(O)cc12 | inactive
O=c1cc(-c2ccccc2)[nH]c2nc(Cl)ccc12 | inactive
S=C(S)N1CCCC1 | inactive
COc1cc(CNC(=O)CCCCCCC(C)C)ccc1O | inactive
N#C/C(=C\c1ccc(O)c(O)c1)C(=O)NCCc1ccccc1 | inactive
N#Cc1cc2nc(O)c(O)nc2cc1[N+](=O)[O-] | inactive
CC(=O)N[C@@H](Cc1c[nH]c2ccccc12)C(=O)OCc1cc(C(F)(F)F)cc(C(F)(F)F)c1 | inactive
O=[N+]([O-])c1cccc2c(Br)[nH]nc12 | inactive
NC1(C(=O)O)CCCCC1 | inactive
O=C(O)c1ccccc1Nc1cccc(OCc2ccc3ccccc3n2)c1 | inactive
O=C(O)c1cccnc1C(=O)O | inactive
CNc1cc(NS(=O)(=O)c2ccc(N)cc2)nc(NC)n1 | inactive
CCN1C(=O)C=CC1=O | inactive
CCCCCC[C@@H]([C@@H](C)O)n1cnc2c(N)ncnc21 | inactive
COc1ccccc1N1CCN(CCCCNC(=O)c2ccc3ccccc3c2)CC1 | inactive
Nc1ncnc2c1ncn2C1CCCC1 | inactive
CN[C@H](CC(=O)O)C(=O)O | inactive
Cn1cc(C(=O)OCC2CCN(CCNS(C)(=O)=O)CC2)c2ccccc21 | inactive
O=C(OCCN1CCOCC1)C1(c2ccccc2)CCCCC1 | inactive

SMILES | Potency
COc1ccc(-c2ccc(N)[n+](CCCC(=O)O)n2)cc1 | inactive
O=C(O)/C(=C/c1c(C(=O)O)[nH]c2cc(Cl)cc(Cl)c12)c1ccccc1 | inactive
CSC(=N)N | inactive
N=C(N)c1ccc(N)cc1 | inactive
NOCC(=O)O | inactive
CC[C@@H]1Cc2cc(O)ccc2C2=C1c1ccc(O)cc1C[C@H]2CC | inactive
NC(=Nc1ccccc1)NC(=O)c1nc(Cl)c(N)nc1N | inactive
O=C(O)c1ccccc1Nc1ccccc1 | inactive
CCCc1c(-c2ccc(O)cc2)nn(-c2ccc(O)cc2)c1-c1ccc(O)cc1 | inactive
C[C@H](O)C(=O)C1=Nc2c(nc(N)[nH]c2=O)NC1 | inactive
CCN(c1nc(N)c(C(=O)N=C(N)N)nc1Cl)C(C)C | inactive
O=c1[nH]ccc2c(O)cccc12 | inactive
Nc1nc2[nH]c(=O)cnc2c(=O)[nH]1 | inactive
N#C/C(=C\c1ccc(O)c(O)c1)C(=O)NCCCNC(=O)/C(C#N)=C/c1ccc(O)c(O)c1 | inactive
COc1ccc2c(c1)c(CC(=O)O)c(C)n2Cc1ccc(Cl)cc1 | inactive
CC(C)[C@H](NC(=O)OCc1ccccc1)C(=O)N[C@H](C=O)Cc1ccccc1 (Cbz-Val-Phe-aldehyde) | inactive
Nc1nc2ccc(Cl)cc2c2nc(-c3ccco3)nn12 | inactive
O=C(O)C1=CCCNC1 | inactive
NC(=O)c1ccccc1 | inactive
Cc1nc(N=Nc2ccc(S(=O)(=O)O)cc2S(=O)(=O)O)c(COP(=O)(O)O)c(C=O)c1O | inactive
